DAX1 inh-1: DAX1 (NR0B1) inhibitors, primary screen, cell-based, HEK293, Gal4-DAX1, luciferase luminescence | inhibition, % at 6.75 µM | HEK293 Gal4-DAX1 luciferase reporter | AID 504766, 2011 | 340,000 tested, 0.99% active;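 active = inhibition above the mean over all tested compounds plus 3 SD, cut at about 4.2% in these data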;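 also: 0% = DAX1-transfected cells with DMSO and 100% = empty-vector control cells with DMSO; inhibition shows as a rise in luminescence from relieved DAX1 repression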
Target sequence (P51843 207-470 limits assumed): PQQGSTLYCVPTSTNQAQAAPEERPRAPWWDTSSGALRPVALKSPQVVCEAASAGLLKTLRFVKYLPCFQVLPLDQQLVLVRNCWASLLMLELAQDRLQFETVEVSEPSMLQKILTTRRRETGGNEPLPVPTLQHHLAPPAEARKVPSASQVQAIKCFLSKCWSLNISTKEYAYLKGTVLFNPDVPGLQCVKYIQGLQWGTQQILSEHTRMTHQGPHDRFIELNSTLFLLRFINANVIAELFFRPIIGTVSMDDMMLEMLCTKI
hcDAF12 agonist: H. contortus DAF-12 nuclear receptor activators, primary screen, cell-based, luminescence, HEK293, lit1-tk-luc reporter; HEK293 hcDAF-12 lit1-tk-luc reporter; 0% DMSO, 100% Δ7-dafachronic acid; activation, % at 6.8 µM; 370,000 tested, 1.4% active; AID 652067, 2013;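 active = activation above the mean of all tested compounds plus 3 SD, cut at about 5.5% in these data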;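 also: 100% = response to 3 µM Δ7-dafachronic acid high control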
DAX1 inh-2: DAX1 (NR0B1) inhibitors on StAR promoter, primary screen, cell-based, luminescence, SF-1 (NR5A1), full-length DAX-1; AID 652010, 2013; 370,000 tested, 1.1% active; inhibition, % at 6.8 µM; HEK293T StAR-luciferase reporter, SF-1/DAX-1 repression relief;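 active = inhibition above the mean over all tested compounds plus 3 SD, cut at about 3.6% in these data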;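 also: 0% = DAX-1 cells with DMSO and 100% = cells lacking DAX-1 with DMSO; higher inhibition means more luminescence from relief of DAX-1 repression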
SMARCA2 activ: SMARCA2 (BRM) function activators, primary screen, cell-based, luminescence, high throughput. 370,000 tested, 1% active. MG213 cells, MMTV-luciferase reporter, dexamethasone, overnight. AID 652017, 2013. activation, % at 9.1 µM; in the data active = activation above about 7.8%;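 also: 0% = vehicle wells and 100% = reference activator wells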
ssDAF-12 act: S. stercoralis DAF-12 nuclear receptor activators, primary screen, cell-based, luminescence, HEK293, GRIP1 co-expression, lit1-tk-luc. Nuclear hormone receptor DAF-12 (Strongyloides stercoralis). HEK293 ssDAF-12/GRIP1 lit1-tk-luc reporter; % of 3 µM dafachronic acid response. activation, % at 6.8 µM. 370,000 tested, 1% active. AID 652126, 2013;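 active = activation above the mean over all tested compounds plus 3 SD, cut at about 0.9% in these data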;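 also: 0% = DMSO-only wells and 100% = 3 µM delta7-dafachronic acid wells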
hgDAF-12 ag: H. glycines DAF-12 receptor agonists, primary screen, cell-based, luminescence, HEK293, GAL4 fusion, UAS-luciferase; HEK293 GAL4-hgDAF12 UAS-luciferase reporter, agonist luminescence; normalized to butyrate control; AID 687014, 2013; activation, % at 6.8 µM; 370,000 tested, 1.8% active; Nuclear hormone receptor DAF-12 (Heterodera glycines), GAL4 fusion;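 active = activation above a cutoff set at the mean of all screened compounds plus 3 SD, cut at about 10% in these data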;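 also: 0% = DMSO wells and 100% = sodium butyrate wells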
LXRb hcDAF ctr: LXR agonists, Gal4 luciferase reporter, confirmation, counter-screen for hcDAF-12 agonist project, cell-based, luminescence, HEK293, H. contortus campaign | HEK293 Gal4-LXR tk-luc reporter, 24 h; normalized: DMSO 0%, positive control 100% | 3,400 tested, under 10 active | shares compounds with hcDAF12 agonist | activation, % at 6.8 µM;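 active = mean percent activation of the reporter above a cutoff set as the average over tested compounds plus their standard deviation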
Target sequence (P55055 whole entry, looked up, the tested form may be a part): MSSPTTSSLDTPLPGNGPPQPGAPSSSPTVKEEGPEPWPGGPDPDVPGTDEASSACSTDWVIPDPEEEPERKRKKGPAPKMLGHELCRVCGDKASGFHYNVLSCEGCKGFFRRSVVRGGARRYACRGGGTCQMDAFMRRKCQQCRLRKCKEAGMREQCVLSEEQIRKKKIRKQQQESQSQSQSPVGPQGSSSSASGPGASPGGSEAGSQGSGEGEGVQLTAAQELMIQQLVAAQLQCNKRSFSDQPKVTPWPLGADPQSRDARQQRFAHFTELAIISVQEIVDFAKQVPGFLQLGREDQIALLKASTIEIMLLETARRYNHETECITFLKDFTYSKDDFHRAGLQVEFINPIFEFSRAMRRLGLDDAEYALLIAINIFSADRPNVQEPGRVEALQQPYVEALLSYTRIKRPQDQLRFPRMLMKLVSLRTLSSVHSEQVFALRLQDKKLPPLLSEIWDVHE
hcDAF12 ag: H. contortus DAF-12 receptor agonists, confirmation, cell-based, luminescence, HEK293, lit1-tk-luc, triplicate; activation, % at 6.8 µM; HEK293 hcDAF-12 lit1-tk-luc reporter; % of Δ7-dafachronic acid response; 3,400 tested, 61% active; shares compounds with hcDAF12 agonist; AID 743032, 2013;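 active = mean activation across triplicate tests above the threshold derived from the earlier primary screen, cut at about 5.5% in these data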;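 also: 0% = DMSO only wells and 100% = 3 µM Δ7-dafachronic acid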
The depositor's hits bear a star; . = no result given. In the library only some 4.8% were active in any assay of this set; here they are far more common.

SMILES | DAX1 inh-1 | hcDAF12 agonist | DAX1 inh-2 | SMARCA2 activ | ssDAF-12 act | hgDAF-12 ag | LXRb hcDAF ctr | hcDAF12 ag
CCOC(=O)C/C(=N\Nc1ncnc2ccccc12)c1ccccc1 | 1.1 | 11.1* | 1.6 | -1.4 | 0.8 | 5.9 | 0.0 | 4.9
CCOC(=O)c1c(C)nc(-c2ccccc2)nc1N | 4.8* | 9.2* | 2.9 | 0.8 | 1.5* | 15.6* | 1.4 | 13.9*
CS(=O)(=O)N1CCCCC1c1cc(C(=O)Nc2cccc(C#N)c2)no1 (stereo not given) | . | -2.2 | 2.0 | 3.0 | -0.7 | 4.0 | . | .
CCCN(C(=O)C1CCN(S(=O)(=O)c2ccc(OC)c(OC)c2)CC1)C1CCS(=O)(=O)C1 (stereo not given) | 0.3 | -0.5 | -0.7 | 0.5 | -0.9 | 0.4 | . | .
COc1ccccc1NC(=O)c1cc(=O)[nH]c2ccccc12 | -0.2 | 4.3 | 0.4 | -1.9 | 0.5 | 0.3 | . | .
Cc1cc(=O)oc2cc(OCC(=O)N3CCN(c4ccc(F)cc4)CC3)ccc12 | -0.6 | -2.7 | -0.5 | -1.4 | -0.7 | -2.8 | . | .
COc1ccc(NC(C)=O)cc1C#N | 3.0 | -1.0 | 0.3 | 1.8 | -1.0 | 2.5 | . | .
N#CCCC1CCCC=C1N(Cc1ccccc1)C(=O)C(Cl)Cl (stereo not given) | . | -1.6 | 0.2 | -3.0 | -0.3 | -0.8 | . | .
CC(=O)c1ccc(-c2cnc3c(NC=O)cc(-c4cccc(C(=O)N(C)C)c4)cn23)cc1 | . | -2.6 | -2.2 | -1.0 | -1.8 | 1.5 | . | .
Cn1c(C=O)c(-c2ccc3cc[nH]c3c2)c2ccccc21 | 3.1 | 7.7* | -0.1 | 0.0 | -0.1 | 4.2 | -0.2 | 5.5
Cc1ccc(NC(=O)c2cc3ccccc3o2)cc1Cl | 6.8* | 8.8* | 3.1 | 2.0 | 0.0 | 13.1* | 1.3 | 5.9*
O=C(CCSc1nc2ccccc2o1)N1CCOCC1 | 0.6 | 7.1* | 0.0 | 1.6 | -0.4 | 0.7 | 0.1 | 3.3
COC(=O)c1sccc1NC(=O)c1ccc(C(C)C)cc1 | 1.2 | 7.1* | 0.3 | 0.9 | 0.2 | 4.0 | 0.2 | 6.8*
COc1ccccc1NC(=O)c1oc2ccccc2c1C | 3.0 | 7.0* | -0.7 | 3.5 | 2.2* | 8.9 | 0.1 | 6.7*
O=C(Nc1cccnc1)c1ccc(CSc2ccccc2)cc1 | 0.5 | 1.0 | 1.6 | 1.5 | -0.9 | 5.8 | . | .
COCCNC(=O)c1onc(CSc2cc(C)cc(C)c2)c1C(=O)NCCOC | -1.5 | -1.7 | -0.3 | 0.9 | -0.4 | 0.6 | . | .
CCOC(=O)C1=CN(c2cccc(F)c2)C=C(C(=O)OCC)C1c1cc(OC)c(O)c([N+](=O)[O-])c1 | 0.7 | -1.9 | -0.1 | -0.1 | -1.4 | -0.1 | . | .
Cc1oc(-c2ccccc2)nc1C(=O)Nc1nccs1 | 1.7 | 8.7* | 1.8 | 0.8 | 0.7 | 6.0 | 0.7 | 8.5*
COc1cc(NC(=O)c2cc3ccccc3o2)c(OC)cc1Br | -0.1 | 1.4 | 0.9 | 0.8 | 0.2 | 5.6 | . | .
CN(C)CCCNc1c2c(nc3ccccc13)CCC2 | -0.2 | 7.0* | 1.0 | 6.1 | -0.8 | 1.5 | 0.0 | 5.0
O=C(Nc1ccccc1)Nc1ccccn1 | 0.9 | 3.1 | 1.7 | 5.3 | -1.4 | 5.4 | . | .
c1ccc2[nH]c(-c3cnco3)cc2c1 | 0.7 | 6.7* | -0.5 | 0.4 | 0.8 | 0.8 | 0.0 | 7.3*
COc1ccccc1NC(=O)NCCC1=CCCCC1 | -0.7 | -1.5 | -0.4 | -0.9 | -1.7 | -1.9 | . | .
Brc1ccc(-c2nc3ccccc3s2)s1 | 2.7 | 10.0* | 1.3 | 3.3 | 1.2* | 12.8* | 1.4 | 11.4*
COc1ccc(NC(=O)Nc2cc(C)nn2-c2ccccc2)cc1 | . | -1.3 | 0.6 | -1.8 | -0.7 | -0.8 | . | .
SMILES | DAX1 inh-1 | hcDAF12 agonist | DAX1 inh-2 | SMARCA2 activ | ssDAF-12 act | hgDAF-12 ag | LXRb hcDAF ctr | hcDAF12 ag
Nc1ccccc1-n1cccc1 | . | 14.7* | 0.5 | 7.4 | 1.6* | 6.9 | -0.3 | 4.7
COc1ccc(C#Cc2c(-c3ccccc3)n(C)c3ccccc23)cc1 | 1.4 | 2.8 | -0.2 | -0.2 | 0.0 | -0.1 | . | .
O=C(Nc1nccs1)c1cc2cc(Cl)ccc2oc1=O | 1.1 | 3.2 | 0.1 | -3.9 | 0.1 | -0.9 | . | .
CCOC(=O)c1cnc(-c2ccccc2)nc1N(C)C | 3.1 | 11.1* | 2.1 | 2.7 | 0.8 | 10.7* | 0.4 | 9.4*
CN(C)c1ccc(NC(=O)CCN2C(=O)c3cccc([N+](=O)[O-])c3C2=O)cc1 | 1.3 | 7.0* | 0.3 | -2.6 | -0.4 | 0.2 | -0.1 | 1.3
COC(=O)[C@@]12CCCCN1[C@H](c1ccc(-c3cccc(Cl)c3)cc1)[C@@H]1C(=O)N(C)C(=O)[C@@H]12 | 0.4 | -1.1 | 1.6 | -0.1 | -0.8 | 3.0 | . | .
O=c1cccc2n1Cc1cc3ccccc3nc1-2 | 3.2 | 13.6* | 1.8 | 5.5 | -0.2 | 9.9 | 1.2 | 9.7*
COc1cc(/C=N/Nc2ccc3ccccc3c2)ccc1OC(=O)c1ccco1 | 1.2 | 6.8* | -0.1 | 3.0 | 0.4 | 5.1 | 0.1 | 7.5*
Cc1ccc(NC(=O)CCc2c(C)nn(-c3ccc(N4CCCCC4)nn3)c2C)cc1C | 0.8 | -1.4 | 2.4 | 6.1 | -0.9 | 2.9 | . | .
Cc1[nH]c2ccccc2c1/C=N/Nc1nc(Nc2ccc(F)cc2)nc(N2CCOCC2)n1 | 1.6 | 6.8* | 0.6 | 0.7 | -0.4 | 3.4 | -0.3 | 2.4
CNCc1ccccc1OCC(=O)Nc1ccccc1 | 1.0 | 7.0* | 0.2 | 0.8 | 0.8 | 8.6 | 0.2 | 5.3
COc1ccc(C(=O)n2nc(C)cc2Nc2ccccc2)cc1 | 2.8 | 8.7* | 0.5 | 4.3 | 1.4* | 5.8 | 0.6 | 9.6*
C/C(=N\Nc1nc2c(s1)CCCC2)c1ccccc1 | 3.1 | 7.4* | 1.6 | 3.1 | 1.4* | 6.0 | 1.5 | 11.4*
C/C(=N\NC(=O)c1cc(C)oc1C)c1ccc2c(c1)OCO2 | 0.4 | -2.5 | -0.4 | 0.2 | -1.3 | -0.4 | . | .
Brc1ccc(-c2nc(-c3ccccn3)no2)o1 | -2.9 | 8.0* | 0.7 | 0.2 | -0.1 | 5.4 | 1.2 | 10.8*
